Source: PubChem BioAssay AID1259336 (Sattelle Laboratory, UCL Respiratory, Division of Medicine, …, 2017)
Values without a mark were called inactive. Calls of active or inactive are those of the source. No stated cut-off is given here; in the data, active means log2 fold change growth below about -1.8; inactive means the rest.

Assay: C. elegans growth inhibition, whole organism, log2 fold change (AID 1259336);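 further: growth scored by imaging after five days at 20 °C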
Details: anthelmintic screen, stronger effect = lower value

Structure (SMILES) | log2 fold change growth
N=C(N)c1ccc(OCCCCCOc2ccc(C(=N)N)cc2)cc1 | 0.291
C[C@H](C(N)=O)N1CCCC[C@H]1c1ccc(OCc2cccc(F)c2)cc1 | -0.0659
CCOc1ccc(OCC(=O)Nc2cc(C)cc(C)c2)cc1 | -0.0899
C[C@H](Oc1cccc(Cl)c1)C(=O)Nc1ccc2oc(-c3ccncc3)nc2c1 | 0.206
COC[C@H](C)NC(=O)CSc1ncnc2sc(-c3ccccc3)cc12 | -0.053
Cc1ccc(C(=O)Nc2ccc(S(=O)(=O)O)c3cc(S(=O)(=O)O)cc(S(=O)(=O)O)c23)cc1NC(=O)c1cccc(NC(=O)Nc2cccc(C(=O)Nc3cc(C(=O)Nc4ccc(S(=O)(=O)O)c5cc(S(=O)(=O)O)cc(S(=O)(=O)O)c45)ccc3C)c2)c1 | 0.211
CC(C)(C)C1CCC(CC2=C(O)c3ccccc3C(=O)C2=O)CC1 (stereo not drawn) | -0.0767
O=[N+]([O-])c1cn2c(n1)OC[C@@H](OCc1ccc(OC(F)(F)F)cc1)C2 | -0.142
CCCCc1ccc(C(=O)Nc2nccc3ccccc23)nc1 | 0.243
Cc1cc(OCC(=O)NCc2ccccc2)c2cc(Br)ccc2n1 | 0.232
Cc1cc(C)n2nc(C(=O)Nc3cc(C(F)(F)F)ccc3N3CCOCC3)nc2n1 | 0.174
CNc1nnc(Sc2cnn(-c3ccccc3)c(=O)c2Cl)s1 | -0.948
CCN(CC)S(=O)(=O)c1ccc(Cl)c(C(=O)Nc2ccc3nc(C)sc3c2)c1 | -1.22
CO[C@@H](C(=O)N1Cc2[nH]nc(NC(=O)c3ccc(N4CCN(C)CC4)cc3)c2C1)c1ccccc1 | 0.339
O=C([C@@H](c1ccc(Cl)cc1)c1cccnc1)N1CCN(c2ccc(C(F)(F)F)cc2)CC1 | -0.994
CCc1ccc([C@@H]2C[C@H](C(F)(F)F)n3ncc(C(=O)NCc4ccc(OC)cc4)c3N2)cc1 | -1.82 (active)
Cc1cc(Cl)c(S(=O)(=O)N2CCCC2)cc1OCC(=O)NC1CCCCC1 | -0.00734
O=C(c1n[nH]c2c1CCCC2)N1CCN(Cc2ccc3c(c2)OCO3)CC1 | 0.387
CNc1snc(C)c1C(=O)NCCOc1ccc(OC)cc1 | -0.0598

Structure (SMILES) | log2 fold change growth
Nc1ncnc2c1c(-c1cnc3ccccc3c1)nn2CC1CCNCC1 | 0.195
Cc1ccc(NC(=O)c2cc(S(=O)(=O)NC(C)(C)C)ccc2C)nc1 | 0.26
CC(C)=CCC/C(C)=C\CNCCNC1C2CC3CC(C2)CC1C3 (stereo not drawn) | 0.423
Nc1nccc2ccc(Oc3ccncc3)cc12 | 0.145
CC1=Nc2ccc(Cl)cc2[C@H](c2ccccc2)N1CCNC(=O)CN(C)C | 0.44
CC1CCCN(C(=O)C(C)Nc2cc(Cl)ccc2N2CCOCC2)C1 (stereo not drawn) | 0.538
Cc1cc(C)nc(-n2nc(C)cc2Nc2ccccc2)n1 | 0.0497
N#Cc1ccc(-c2cnc(N)c(-c3ccc(C(N)=O)cc3)n2)cc1 | -0.619
N=C(N)c1ccc(-c2cc(-c3ccccc3)on2)cc1 | 0.247
O=C(Nc1n[nH]c(=S)s1)c1cc(Br)ccc1Cl | 0.172
CCOc1ccccc1N[C@@H](C)C(=O)Nc1cc(C(F)(F)F)ccc1N1CCOCC1 | -1.5
O=C(C1CCCCC1)N1CC(=O)N2CCc3ccccc3[C@@H]2C1 | 0.303
CC(=O)N1CCN(c2ccc(Oc3ccc(Cl)cc3O)cc2)CC1 | 0.423
CCOc1ccccc1C(=O)Nc1cccc(-c2nc3ncccn3c2C)c1 | -0.256
c1ccc(Oc2ccc(-c3cncc(-c4ccc5[nH]ccc5c4)n3)cc2)cc1 | -1.03
CCn1cnc2c(Nc3cc(F)cc(F)c3)nc(C#N)nc21 | -0.053
CCc1ccccc1-n1c(C)cn2c3c(=O)n([C@H](C(=O)OC)C(C)C)c(=O)n(C)c3nc12 | 0.456
O=C(c1ccc(F)cc1)N(CCNc1ccccc1)c1ccccc1 | 0.348
Nc1ncnc2c1c(Cc1cccc3ccccc13)nn2CC1CCNCC1 | -0.11
